Test [1] concerns Plasmodium falciparum Sir2 (PF13_0152, Sir2A). As to the kind of experiment: Plasmodium falciparum Sir2A binding compounds – biochemical, small-molecule microarray, 635 nm fluorescence, primary screen (AID 1098).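 Further: score merges spot fluorescence intensity with its signal-to-noise ratio.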 Conditions: fluorescence 635 nm, higher = more signal.
A short description of test [2]: probe aDKK1 binding to arrayed compounds – biochemical, biotinylated probe, 635/667 nm fluorescence, primary screen (AID 1099).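 Further: score merges 667nm spot fluorescence with signal to noise across triplicate slides.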 The note with it: small-molecule microarray, higher = more signal.
Test [3] in a line: probe aCHRDL2 binding to arrayed compounds – biochemical, biotinylated probe, 635/667 nm fluorescence, primary screen (AID 1100). The note with it: small-molecule microarray, higher = more signal.
Test [4] can be described thus: change in splice reporter luminescence, either direction, cell-based, HEK293, spliceosome inhibition project, primary screen (AID 1101).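 Further: HEK293 cells carrying a splicing-competent luciferase reporter gene; test concentration not given here.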 The note with it: HEK293 splicing luciferase reporter, 24 h, higher = more signal, called active from +8 up or from −8 down. (In general: In a reporter assay the amount or activity of a reporter protein is the signal.)
Test [5] addresses Fibroblast growth factor 10 (Homo sapiens) (UniProt O15520). As to the kind of experiment: compounds binding fibroblast growth factor 10 – biochemical, small-molecule microarray, 635 nm fluorescence, primary screen (AID 1102). Conditions: FGF10 binding, fluorescence 635 nm, higher = more signal.
Test [6] deals with glycogen synthase kinase-3 (GSK3A per assay name; protocol says GSK3B). Kind of test: compounds binding glycogen synthase kinase-3 – biochemical, small-molecule microarray, 635 nm fluorescence, GSK3A, primary screen (AID 1103). Further: the record names both GSK3A and GSK3B. Conditions: fluorescence 635 nm, higher = more signal.
In test [7] the target is Epidermal growth factor receptor (Homo sapiens) (UniProt P00533). Kind of test: compounds binding epidermal growth factor receptor – biochemical, small-molecule microarray, 635 nm fluorescence, primary screen (AID 1104).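 Further: score merges 667 nm emission intensity with spot signal to noise over triplicate slides.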 The note with it: EGFR binding, higher = more signal.
Test [8] has as its target Follistatin-related protein 3 (Homo sapiens) (UniProt O95633). As to the kind of experiment: compounds binding follistatin-related protein 3 – biochemical, small-molecule microarray, 635 nm fluorescence, primary screen (AID 1105).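 Further: score merges emission near 667 nm and signal to noise per printed spot across three slides.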 Conditions: FSTL3 binding, higher = more signal.
The target in test [9] is Dickkopf-related protein 1 (Homo sapiens) (UniProt O94907). As to the kind of experiment: small molecules binding DKK1 protein – biochemical, small-molecule microarray, 635 nm fluorescence scan, primary screen (AID 1106).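 Further: score merges emission near 667 nm with signal to noise over three replicate slides.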 Conditions: higher = more signal.
Test [10] concerns Inhibin beta A chain (activin A). As to the kind of experiment: small molecules binding activin A – biochemical, small-molecule microarray, 635 nm fluorescence scan, primary screen (AID 1107).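 Further: mouse activin A protein probed at 4.33 µg/mL on printed slides; score merges bound-protein fluorescence near 667 nm with spot signal-to-noise.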 The note with it: INHBA, higher = more signal.
Test [11] concerns Human papillomavirus type 1a protein E7 (residues 44-93). As to the kind of experiment: small molecules binding HPV E7 44-93 – biochemical, small-molecule microarray, residues 44-93, 635 nm fluorescence, primary screen (AID 1108).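 Further: E7 fragment applied at 1 µg/mL in TBST for 1 h at 4 C; score combines spot fluorescence with its signal to noise ratio.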 Conditions: fluorescence 635 nm, higher = more signal.
Test [12] can be described thus: hepatitis C replication reporter changes, two-sided – Huh7 cells, luciferase reporter, HCV replication inhibitor project, primary screen (AID 1109).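 Further: huh7 hepatoma cells harbouring a luciferase neomycin HCV replicon reporter; luciferase luminescence as measure of HCV replicon replication; test concentration not given here.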 Conditions: Huh7 HCV replicon luciferase reporter, 48 h; higher = more signal.
Test [13] has as its target Left-right determination factor 2 (Homo sapiens) (UniProt O00292). Kind of test: small molecules binding LEFTY2 protein – biochemical, small-molecule microarray, 635 nm fluorescence scan, primary screen (AID 1110). Conditions: higher = more signal.
Test [14] addresses Calmodulin-1 (Homo sapiens) (UniProt P0DP23). As to the kind of experiment: small molecules binding calmodulin-1 with EGTA – biochemical, small-molecule microarray, Cy5-labelled CALM1, profiling panel (AID 1111).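 Further: labelled calmodulin applied in Tris saline Tween buffer holding calcium plus EGTA and DTT.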 Conditions: Cy5-CALM1 binding fluorescence, higher = more signal.
For test [15] the target is unchanged. As to the kind of experiment: small molecules binding Ca-loaded calmodulin-1 – biochemical, small-molecule microarray, Cy5-labelled CALM1, plus calcium, artefact control for SMM control-protein annotation, profiling panel (AID 1112).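 Further: score merges spot fluorescence with signal to noise from triplicate slides.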 The note with it: Cy5-CALM1 binding fluorescence, higher = more signal.
Test [16] can be described thus: probe aWnt5a binding to arrayed compounds – biochemical, biotinylated probe, 635/667 nm fluorescence, primary screen (AID 1113).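 Further: score merges 667 nm fluorescence intensity with signal-to-noise per printed feature.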 Conditions: small-molecule microarray, higher = more signal.
The nature of test [17]: probe aShh binding to arrayed compounds – biochemical, biotinylated probe, 635/667 nm fluorescence, primary screen (AID 1114).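 Further: probe is biotin-labelled aShh protein from a stem cell growth factor screen; measures binding of labelled protein to compounds printed on the slide; score merges feature fluorescence at 667 nm with signal-to-noise.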 The note with it: small-molecule microarray, higher = more signal.
A short description of test [18]: probe aNog binding to arrayed compounds – biochemical, biotinylated probe, 635/667 nm fluorescence, primary screen (AID 1115).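 Further: probe is biotinylated aNog protein used at 0.15 µg/mL for 1 h at 4 C; z-score combines 667 nm fluorescence of each spot with its signal to noise.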 Conditions: small-molecule microarray, higher = more signal.
The target of test [19] is Torsin-1A-interacting protein 1 (Homo sapiens) (UniProt Q5JTV8). As to the kind of experiment: compound microarray binding of lysate hLAP1 – cell lysate, small-molecule microarray, COS7 lysate, 635/667 nm fluorescence, primary screen (AID 1116). The note with it: 635 nm fluorescence, higher = more signal.
Test [20] addresses Alpha-bungarotoxin (Bungarus multicinctus) (UniProt P60615). As to the kind of experiment: compounds binding labelled alpha-BTX control protein – biochemical, small-molecule microarray, Alexa647 label, 635/667 nm fluorescence, artefact control for SMM control protein annotation, profiling panel (AID 1117). The note with it: alpha-BTX-A647 binding fluorescence, higher = more signal.

Calls of active or inactive are those of the source.

Chain of Follistatin-related protein 3 (Homo sapiens) (O95633 whole entry, looked up): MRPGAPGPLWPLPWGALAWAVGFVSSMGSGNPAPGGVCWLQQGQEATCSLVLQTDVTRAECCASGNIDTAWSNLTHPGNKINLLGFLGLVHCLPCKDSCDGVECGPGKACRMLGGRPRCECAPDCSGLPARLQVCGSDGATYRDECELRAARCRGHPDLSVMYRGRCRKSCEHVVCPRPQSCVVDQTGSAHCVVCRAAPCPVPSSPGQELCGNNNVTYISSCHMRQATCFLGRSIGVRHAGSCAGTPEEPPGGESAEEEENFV
Chain of Alpha-bungarotoxin (Bungarus multicinctus) (P60615 whole entry, looked up): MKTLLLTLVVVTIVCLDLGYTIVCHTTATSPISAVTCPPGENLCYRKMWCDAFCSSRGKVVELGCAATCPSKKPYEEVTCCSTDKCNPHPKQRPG
Chain of Torsin-1A-interacting protein 1 (Homo sapiens) (Q5JTV8 whole entry, looked up): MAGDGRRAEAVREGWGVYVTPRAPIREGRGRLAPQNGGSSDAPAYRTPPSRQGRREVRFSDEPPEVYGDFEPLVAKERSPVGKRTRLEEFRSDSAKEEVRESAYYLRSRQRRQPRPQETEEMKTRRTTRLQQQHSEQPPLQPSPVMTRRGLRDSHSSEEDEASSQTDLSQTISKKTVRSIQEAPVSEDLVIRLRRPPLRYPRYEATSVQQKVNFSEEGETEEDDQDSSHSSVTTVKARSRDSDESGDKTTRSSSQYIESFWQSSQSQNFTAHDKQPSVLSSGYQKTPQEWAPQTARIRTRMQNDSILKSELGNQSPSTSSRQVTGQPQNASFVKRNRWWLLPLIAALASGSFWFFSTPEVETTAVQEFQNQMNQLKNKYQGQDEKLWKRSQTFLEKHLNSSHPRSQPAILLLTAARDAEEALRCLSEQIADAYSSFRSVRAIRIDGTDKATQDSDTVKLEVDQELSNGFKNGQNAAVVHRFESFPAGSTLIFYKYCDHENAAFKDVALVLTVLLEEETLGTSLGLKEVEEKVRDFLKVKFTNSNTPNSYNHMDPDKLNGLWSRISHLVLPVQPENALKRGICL
Chain of Epidermal growth factor receptor (Homo sapiens) (P00533 whole entry, looked up): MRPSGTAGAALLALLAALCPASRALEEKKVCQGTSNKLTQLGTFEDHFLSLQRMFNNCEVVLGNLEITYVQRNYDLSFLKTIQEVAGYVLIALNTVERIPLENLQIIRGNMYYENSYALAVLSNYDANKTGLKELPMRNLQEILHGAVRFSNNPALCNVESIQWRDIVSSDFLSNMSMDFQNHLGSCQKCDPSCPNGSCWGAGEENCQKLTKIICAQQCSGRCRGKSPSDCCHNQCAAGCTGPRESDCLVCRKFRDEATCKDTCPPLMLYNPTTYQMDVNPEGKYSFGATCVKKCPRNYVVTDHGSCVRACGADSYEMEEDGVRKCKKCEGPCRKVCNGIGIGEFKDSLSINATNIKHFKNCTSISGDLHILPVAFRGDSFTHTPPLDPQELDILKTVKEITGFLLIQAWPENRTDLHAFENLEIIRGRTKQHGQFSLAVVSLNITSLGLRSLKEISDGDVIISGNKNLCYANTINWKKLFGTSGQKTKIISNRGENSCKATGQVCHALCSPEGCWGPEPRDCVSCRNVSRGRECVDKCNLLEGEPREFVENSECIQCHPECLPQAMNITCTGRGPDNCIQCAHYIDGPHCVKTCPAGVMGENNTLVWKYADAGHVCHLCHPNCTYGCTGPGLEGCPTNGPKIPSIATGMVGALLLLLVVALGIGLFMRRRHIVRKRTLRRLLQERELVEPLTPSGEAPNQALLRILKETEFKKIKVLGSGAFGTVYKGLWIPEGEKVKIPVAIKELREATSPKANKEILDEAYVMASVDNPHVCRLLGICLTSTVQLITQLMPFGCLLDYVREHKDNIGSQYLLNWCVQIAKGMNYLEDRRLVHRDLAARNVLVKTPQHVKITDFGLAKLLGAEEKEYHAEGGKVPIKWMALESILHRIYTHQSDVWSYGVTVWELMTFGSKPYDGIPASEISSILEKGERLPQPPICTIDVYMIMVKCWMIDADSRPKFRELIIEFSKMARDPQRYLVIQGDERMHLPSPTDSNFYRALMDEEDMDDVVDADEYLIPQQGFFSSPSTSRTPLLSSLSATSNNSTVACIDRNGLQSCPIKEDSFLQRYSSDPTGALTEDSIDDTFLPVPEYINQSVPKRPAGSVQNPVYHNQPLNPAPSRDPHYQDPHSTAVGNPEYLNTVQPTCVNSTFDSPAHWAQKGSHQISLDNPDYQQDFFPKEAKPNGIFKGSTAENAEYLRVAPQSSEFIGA
Chain of Left-right determination factor 2 (Homo sapiens) (O00292 whole entry, looked up): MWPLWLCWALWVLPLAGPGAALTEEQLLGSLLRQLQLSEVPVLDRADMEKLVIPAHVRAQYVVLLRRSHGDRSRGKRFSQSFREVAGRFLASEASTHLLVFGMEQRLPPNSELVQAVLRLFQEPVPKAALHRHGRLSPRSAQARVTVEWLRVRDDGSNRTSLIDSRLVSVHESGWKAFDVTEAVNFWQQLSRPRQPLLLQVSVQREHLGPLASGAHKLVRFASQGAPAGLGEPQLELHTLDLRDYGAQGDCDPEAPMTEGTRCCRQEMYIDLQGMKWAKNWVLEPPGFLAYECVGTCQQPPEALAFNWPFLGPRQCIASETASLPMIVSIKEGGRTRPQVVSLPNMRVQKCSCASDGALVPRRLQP
Chain of Dickkopf-related protein 1 (Homo sapiens) (O94907 whole entry, looked up): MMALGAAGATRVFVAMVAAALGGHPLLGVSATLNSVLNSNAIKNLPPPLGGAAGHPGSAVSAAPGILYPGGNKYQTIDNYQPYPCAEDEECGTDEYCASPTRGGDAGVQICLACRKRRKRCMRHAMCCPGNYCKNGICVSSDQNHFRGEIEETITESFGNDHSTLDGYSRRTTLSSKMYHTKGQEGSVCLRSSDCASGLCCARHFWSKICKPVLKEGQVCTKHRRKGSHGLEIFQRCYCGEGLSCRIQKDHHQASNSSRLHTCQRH
Chain of Fibroblast growth factor 10 (Homo sapiens) (O15520 whole entry, looked up): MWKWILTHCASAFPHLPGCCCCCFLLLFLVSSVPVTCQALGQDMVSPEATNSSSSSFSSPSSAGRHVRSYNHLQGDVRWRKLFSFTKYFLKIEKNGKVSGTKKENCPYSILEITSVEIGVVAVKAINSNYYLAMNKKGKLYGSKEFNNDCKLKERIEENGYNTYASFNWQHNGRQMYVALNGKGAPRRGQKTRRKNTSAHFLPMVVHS

On to `COC(=O)C(CC#Cc1ccc2c(c1)[C@]1(C(=O)N2)[C@H](C(N)=O)[C@H]2C(=O)O[C@H](c3ccccc3)[C@H](c3ccccc3)N2[C@@H]1c1ccc(O)cc1)C(=O)OC`, for which the composite z-score is 1.12 in test [1]; -0.608 in [2]; -0.0947 in test [3]; -0.519 in test [5]; -1.15 in test [6]; -1.1 in test [7]. Moreover, the composite z-score in [8] is -1.28; in test [9], -0.591; in [10] it was -1.15; in test [11], -1.74; in test [13] it was -1.19; in [14] it was -0.351. The composite z-score in test [15] is 0.221; in test [16], -0.359; in test [17], 0.373; in test [18], -0.446; in test [19], 0.659; in test [20], -0.243. Besides, the z-score was 0.0733 (inactive) in [4] and -0.152 in [12].
As for `CC(C)(C)OC(=O)CC[C@@]12N=C(c3ccc(OCCCO)cc3)O[C@@H]1c1ccccc1CN(Cc1ccccc1)C2=O`, the composite z-score is 1.39 in test [1]; 0.578 in test [2]; 0.505 in test [3]; 1.14 in test [5]; 1.19 in [6]; 0.12 in test [7]. In addition, the composite z-score in test [8] is 0.459; in [9], 0.388; in test [10], 0.682; in test [11] it was 0.33; in test [13], -0.152; in [14] it was 0.927. For the same molecule, the composite z-score in test [15] was 0.368; in [16] it was -0.0981; in test [17] it was 1.23; in [18] it was 0.36; in [19], 0.886; in test [20], 0.941. Besides, the z-score in test [4] was -0.0992 (inactive); in test [12], -2.92.
Regarding `CC(C)(C)OC(=O)CC[C@@]1(C(=O)N2CCOCC2)N=C(c2ccc(OCCCO)cc2)O[C@@H]1c1ccccc1`, the composite z-score was 1.12 in test [1]; 1.33 in test [2]; 1.36 in test [3]; 0.728 in [5]; 0.943 in test [6]; -0.384 in test [7]. The composite z-score is -0.462 in [8]; -0.607 in [9]; 0.743 in [10]; 0.358 in [11]; -0.26 in test [13]; 2.08 in [14]. Further, the composite z-score in [15] is 1.31; in test [16], -0.0403; in test [17] it was 0.798; in test [18] it was 1.4; in test [19], 3.32; in test [20], 2.06. For the same molecule, the figures for the z-score in test [4] and in test [12] were -1.17 (inactive) and -0.0126, respectively.
As for `CC(C)N1C(=O)c2ccccc2[C@@H](C(=O)NCc2ccccc2)[C@@H]1c1ccc(CO)cc1`, the composite z-score in test [1] is 1.05; in test [2], 0.326; in [3], 0.932; in [5], -0.844; in test [6], 0.192; in test [7] it was -0.183. Besides, the composite z-score in test [8] is -0.0398; in test [9], -0.319; in [10], 0.481; in [11], 0.319; in [13] it was -0.514; in [14], -0.808. For the same molecule, the composite z-score in test [15] was 0.306; in [16] it was -0.178; in [17], -0.203; in test [18], 0.198; in test [19], 0.481; in test [20], -1.92. For the same molecule, the z-score in [4] is -0.242 (inactive); in test [12], 0.313.
For the molecule `Cc1ccc(S[C@]2(C(=O)NC3CC3)CC(=O)N(Cc3ccccc3C(F)(F)F)[C@@H]2c2ccc(CO)cc2I)cc1`, the composite z-score in test [1] is 1.64; in test [2], 0.913; in test [3], 1.1; in test [5], -0.28; in [6], -0.0828; in [7], -0.385. In addition, the composite z-score in test [8] is -0.292; in [9] it was -0.425; in [10], 1.72; in [11], 0.33; in test [13], -0.659; in test [14] it was 0.514. The composite z-score is 1.14 in test [15]; -0.124 in test [16]; 0.188 in test [17]; 0.568 in test [18]; 0.955 in test [19]; 0.0637 in test [20]. The z-score in [4] is -2.01 (inactive); in test [12], -1.55.
Regarding `C=CC[C@]1(C(=O)N(C)C)N=C(c2ccc(OCCCO)cc2)O[C@H]1c1ccccc1CN=[N+]=[N-]`, the composite z-score was found to be 1.27 in test [1]; 1.68 in [2]; 1.09 in test [3]; 0.698 in [5]; 1.32 in test [6]; 0.0528 in test [7]. For the same molecule, the composite z-score was 0.513 in test [8]; 0.328 in test [9]; 1.43 in test [10]; 0.923 in test [11]; 0.447 in [13]; 2.17 in test [14]. In addition, the composite z-score in test [15] was 1.17; in test [16], 0.0324; in [17], -0.174; in [18] it was 1.24; in test [19], 1.92; in test [20], 1.58. Besides, the z-score in test [4] was -0.0363 (inactive); in [12], -2.44.
